ALR H2O2 inh – inhibitors of human ALR sulfhydryl oxidase, primary screen, biochemical, H2O2 detection, HRP-luminol luminescence, single point. FAD-linked sulfhydryl oxidase ALR (Homo sapiens), P55789. purified ALR, DTT oxidation. inhibition, % (concentration not given with the values). actives 3.8% (n = 290,000). AID 485317, 2010;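 active = mean replicate inhibition above about 79%, with every replicate also reaching it, limit read from the data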
Target sequence (P55789 whole entry, looked up): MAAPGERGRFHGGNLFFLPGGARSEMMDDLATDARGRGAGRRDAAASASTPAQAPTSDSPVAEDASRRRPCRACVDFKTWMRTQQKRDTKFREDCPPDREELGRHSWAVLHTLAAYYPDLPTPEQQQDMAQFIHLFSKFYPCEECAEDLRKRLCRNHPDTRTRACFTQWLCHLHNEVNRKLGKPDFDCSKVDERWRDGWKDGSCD
PfM18AAP inh – PfM18AAP inhibitors, malaria aminopeptidase, primary screen, biochemical, QFRET, recombinant enzyme. inhibition, % at 7.35 µM. H-Glu-NHMec fluorogenic cleavage. M18 aspartyl aminopeptidase (Plasmodium falciparum 3D7). AID 1822, 2009. actives 1.2% (n = 290,000);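 active = inhibition above the campaign mean inhibition over all tested compounds plus 3 SD, cut at about 28% in these data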;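 note: 0% = plate median of test compound wells and 100% = 2 mM ZnCl2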
SUMO Mot1 rescue – yeast Mot1-301 growth rescue at high temperature, primary screen, SUMOylation pathway inhibitor project, S. cerevisiae, ATP luminescence, 38.5C; S. cerevisiae Mot1-301 growth rescue; percent above DMSO median, 100 means doubled; growth rescue, % at 18.8 µM; actives 1% (n = 320,000);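 active = every valid replicate shows activation above 250% relative to neutral control wells; inactive = the rest, any valid replicate at or below 250%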;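 note: OY570 slx delta 5 strain wells were the positive control but not used for scaling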
HIF act – HIF pathway transcriptional activators, primary screen, cell-based, U2OS HRE-luciferase, luminescence. U2OS HRE-luciferase reporter; normalized: DMSO 0%, desferrioxamine 100%. activation, % at 7.5 µM (by protocol). actives 0.32% (n = 300,000). AID 1910, 2009;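 active = mean activation of at least 10% of the iron chelator positive control signal, with at least half of replicates also reaching 10%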
Active calls of the source: *; ? = inconclusive; / = no result given. Only some compounds are listed: those with a hit (about 5.3% of all), similar ones and a draw of the others.

SMILES	ALR H2O2 inh	PfM18AAP inh	SUMO Mot1 rescue	HIF act
O=C(NNc1ncnc2sccc12)c1ccc(Cl)cc1	-4	28*	3	1
COc1cc(N/N=C(\C)c2ccc(O)c(C)c2)nc(-c2ccccc2)n1	10	7	-3	0
CCOc1ccc(S(=O)(=O)N2CCC(C(=O)N3CCc4ccccc4C3)CC2)cc1	-12	-2	-11	-1
CC(=O)Nc1cccc(C(=O)/C=C/c2ccc(F)cc2)c1	10	-2	130	1
CCCCCCn1c(N2CCCC2)nc2c1c(=O)n(C)c(=O)n2C	97*	-1	1	-17
Cc1ccccc1NC(=S)N(Cc1ccccc1)Cc1cccs1	-4	-4	-4	0
N#CC(C#N)=Cc1ccc(OC(=O)c2ccccn2)cc1	97*	0	7	-1
O=C(COC(=O)Cc1ccc(S(=O)(=O)N2CCOCC2)s1)Nc1ccc(F)cc1F	-13	/	26	/
O=C(Nc1ccc(Nc2ccccc2)cc1)c1ccccc1	90*	/	32	2
CC(C)NC(=O)CC1(C(=O)NCc2ccc(Cl)cc2)CCCC1	-15	-8	302*	-27
Cc1ccn2c(CN(C)CCn3nc(C)cc3C)c(C(=O)N3CCCCCC3)nc2c1	-7	-3	1	0
CCCC1(C(=O)O)NC(c2ccccc2O)C2C(=O)N(Cc3ccccc3)C(=O)C21 (configuration not stated)	-20	-1	-19	/
Nc1nc(CCl)nc(Nc2ccccc2)n1	87*	3	1	2
O=C(c1cc(COc2ccc(F)cc2Cl)on1)N1CCN(c2cnccn2)CC1	14	0	-6	0
COc1cc(/C=N/NC(=O)C(C)Nc2n[nH]c(=O)[nH]c2=O)ccc1O (configuration not stated)	99*	9	0	0
COc1ccc(/C=C/C(=O)C2C(=O)C=C(C)OC2=O)cc1O (configuration not stated)	?	10	-4	1
O=[N+]([O-])C(=C1Nc2ccccc2N1)/C(Cl)=C(/Cl)Br	89*	3	3	0
O=C(Cn1[nH]c(=O)c2ccccc2c1=O)N1CC=C(c2ccccc2)CC1	-1	3	-8	2
COc1ccc(N2CCN(C(=O)CCNS(=O)(=O)c3ccc(C)cc3)CC2)cc1	99*	-1	1	0
N#Cc1c(-c2ccccc2)cc(-c2cccs2)nc1SCC(=O)O	99*	4	11	1
CCN(CC)CC(O)CN1c2ccccc2Sc2ccccc21 (configuration not stated)	98*	5	110	-1
Cc1ccn2c(CNCCn3nc(C)cc3C)c(C(=O)N3CCCCCC3)nc2c1	0	-6	534*	-1
Cn1c(=S)[nH]c2cccnc21	97*	-6	-15	0
O=C(CCN1CCCC1)c1cccs1	98*	-3	-2	-10
S=c1[nH]nc(-c2ccccn2)n1/N=C/c1cccc2ccccc12	96*	3	-25	0
SMILES	ALR H2O2 inh	PfM18AAP inh	SUMO Mot1 rescue	HIF act
COC(=O)c1c(NC(=O)C2CC=CCC2C(=O)O)sc(C(N)=O)c1C (configuration not stated)	99*	-5	-6	0
COc1cc(/C=C/C(=O)c2ccc(F)cc2)cc(OC)c1OC	97*	0	29	1
COc1ccc(OCCn2cnc3ccccc32)cc1	-14	-9	-3	0
COC(=O)C1=C(C)N(C)C(=O)NC1c1cc(Cl)cc(Cl)c1OC (configuration not stated)	4	9	5	/
COCc1cc(C)nc(N/N=C/c2ccc(-c3ccc(C(=O)O)c(Cl)c3)o2)c1C#N	98*	4	8	0
O=C(Nc1nc(-c2ccc(S(=O)(=O)N3CCOCC3)cc2)cs1)c1ccccc1	5	7	-5	0
CC(OC(=O)CCC(=O)c1ccc(Cl)s1)C(=O)NC1(C#N)CCCCC1 (configuration not stated)	1	/	1	/
CCCC1CCC(c2ccc(C(N)=O)cc2)CC1 (configuration not stated)	-6	9	-9	0
CC(C)(C)c1ccc(C(=O)N2CCN(C(=O)c3ccco3)CC2)cc1	5	3	-6	0
Oc1ccc(N2Cc3ccccc3C2)cc1	84*	5	242	1
CSc1ccc(CNc2ccccc2)cc1	90*	0	3	1
CCOC(=O)c1cc2sccc2n1CC(=O)Nc1ccc(OC)c(OC)c1	-4	4	9	0
